Shn3 3UTR inh: inhibitors of Schnurri-3 3'UTR reporter in osteoblasts. 0.52% of 360,000 active. Clone20 osteoblast Shn3 3'UTR firefly luciferase, 24 h. inhibition, % at 12.5 µM;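 active = mean inhibition of at least 75% with every replicate also reaching 75%; inconclusive = mean inhibition at least 75% but some replicate below; inactive = mean inhibition below 75%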;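 also: 0% = median of neutral control wells and 100% = pilot-screen positive control compound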
PAX8 reporter: inhibitors of PAX8 transcriptional activity in RMG-I cells. 1.2% of 360,000 active. RMG-I TPO-luciferase reporter, SteadyGlo, 24 h. inhibition, % at 12.6 µM;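 active = mean replicate inhibition at least 60% with every replicate also reaching 60%; inconclusive = only one of the two criteria is met; inactive = mean below 60% and not all replicates reaching 60%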;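 also: luciferase light reporting Pax8 driven TPO promoter activity; plate controls were median of neutral control wells for no effect and mitoxantrone controls for full effect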
TRPM1 prom inh: inhibitors of MITF-driven TRPM1 promoter in melanoma cells; 0.83% of 330,000 active; AID 488899; SK-MEL-5 TRPM1 promoter luciferase, 24 h; inhibition, % at 12.5 µM;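 active = mean inhibition across replicates of 60% or more, whatever share of single replicates reaches that level; inconclusive = some that reach 60%, reason not given; inactive = mean inhibition across replicates below 60%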
HIF-2a inh: HIF-2a inhibition; 786-0 RCC cells HIF-2a reporter, luciferase luminescence, overnight; inhibition, % at 18.8 µM; 0.72% of 360,000 active;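 active = inhibition of the luminescence signal of 40% or more relative to plate controls, in a single-dose primary screen at 18.75 µM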
Peg3 promoter: inhibitors of Peg3 promoter; AID 588405; HeLa PEG-Prom luciferase reporter, luminescence, overnight; inhibition, % at 20 µM; 1.7% of 360,000 active;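 active = inhibition of at least 50% at 20 µM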
LMP1 NFkB inh: Epstein-Barr LMP1 NF-kappaB reporter inhibition | LMP1-induced NF-kappaB luciferase reporter cells, luminescence | inhibition, % at 12.5 µM | 0.69% of 350,000 active | AID 504558; in the data active = inhibition above about 41%; inconclusive = no clear call, values can overlap the other calls;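 also: 0% = neutral control wells and 100% = reference inhibitor control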
* marks the source's active call; other numbers are inactive results; ? = inconclusive; / = no result given; ! = not active in a repeat. Most compounds without a hit are left out; they make up all but 2.8% or so of the library.

SMILES | Shn3 3UTR inh | PAX8 reporter | TRPM1 prom inh | HIF-2a inh | Peg3 promoter | LMP1 NFkB inh
COc1ccc(-c2cc(C(F)(F)F)nc(S(=O)(=O)CCC(=O)N3CCOCC3)n2)cc1 | 5 | / | 19 | -7 | 103* | -5
COc1ccc(NC(=O)N(C)C[C@@H]2Oc3ccc(NC(=O)Nc4cccc5ccccc45)cc3CC(=O)N([C@@H](C)CO)C[C@H]2C)cc1 | / | -9 | / | / | / | /
O=C(N/N=C/c1c(F)cccc1Cl)C1CC1 | -39 | -2 | -6 | -2 | -3 | 2
O=C(Cn1nnc(-c2ccc(F)cc2)n1)Nc1ccc2c(c1)OCCO2 | -1 | 0 | 0 | 5 | -1 | -3
COc1cc(SC)ccc1C(=O)Nc1ccc(Cl)cn1 | -14 | -150 | 59 | 53* | 28 | 68*
O=C(CCS(=O)(=O)c1ccccc1)Nc1nc(-c2ccccn2)cs1 | 29 | 73* | 3 | 1 | 18 | 1
C[C@H](CO)N1C[C@H](C)[C@@H](CN(C)S(=O)(=O)c2ccc(Cl)cc2)OCCCC[C@H](C)Oc2ccc(N(C)C)cc2C1=O | / | 43 | / | / | / | /
C[C@H]1CN([C@@H](C)CO)S(=O)(=O)c2ccc(-c3cccnc3)cc2O[C@@H]1CN(C)CC1CCOCC1 | / | -1 | / | / | / | /
C[C@H](CO)N1C[C@H](C)[C@H](CN(C)C)Oc2c(NS(=O)(=O)c3cccs3)cccc2C1=O | / | -11 | / | / | / | /
N#C[C@H]1[C@@H](c2ccc(C#CCC3CCCC3)cc2)[C@@H](CO)N1C(=O)c1ccccn1 | / | 74* | / | / | / | /
CN(C)CCCN(C(=O)CCc1ccccc1)c1nc2c(F)cccc2s1 | 5 | / | -2 | 16 | -11 | 10
C[C@@H]1CN([C@H](C)CO)C(=O)c2cccc(NC(=O)NC3CCCCC3)c2O[C@@H]1CN(C)C(=O)Nc1ccc(C(F)(F)F)cc1 | -2 | 15 | 29 | 5 | 88* | 4
C[C@@H]1CN([C@H](C)CO)C(=O)c2cc(NC(=O)Cc3cn(C)c4ccccc34)ccc2O[C@H]1CN(C)Cc1ccncc1 | / | 18 | / | / | / | /
C[C@H]1CN([C@@H](C)CO)C(=O)c2cc(-c3ccccc3)cnc2O[C@H]1CN(C)C(=O)c1cccnc1 | / | -8 | / | / | / | /
Cn1c(=O)c(C(=O)NNC(=O)c2ccc(Br)cc2)c(O)c2ccccc21 | 1 | 64* | 20 | 7 | 54* | -4
O=C(/C=C/c1cccc(Br)c1)N1CCN(c2cccc(C(F)(F)F)c2)CC1 | 7 | -13 | -8 | 20 | 2 | -4
Cc1ccsc1C(=O)OCC(=O)c1cc(C)n(C)c1C | 32 | 48 | 58 | -143 | 38 | 51*
COc1ccc(NC(=O)CCS(=O)(=O)c2ccc3c(c2)CCN3C(C)=O)cc1 | 4 | 1 | 8 | 19 | 2 | 58*
O=C(Nc1ccc(Cc2ccncc2)cc1)c1cccc([N+](=O)[O-])c1 | 5 | -17 | -5 | -94 | -78 | -14
CC(O)C(=O)N/N=C/c1cccc2ccccc12 (stereo not given) | 1 | -4 | 12 | -16 | -21 | -13
Cc1cc(C)c2nc3sc(C(=O)N4CCOCC4)c(N)c3cc2c1 | 7 | 69* | 46 | -134 | -155 | 51*
Cn1c(=O)c2c(nc(NCc3ccco3)n2C/C=C/c2ccccc2)n(C)c1=O | 88* | / | 54 | 20 | 29 | 42*
CCN(CCNCC(O)COc1ccccc1C(C)C)c1cccc(C)c1 (stereo not given) | 22 | 24 | -7 | 7 | 93* | 1
OC(c1cc(-c2cccc(Cl)c2)nc2ccccc12)C1CCCCN1 (stereo not given) | 90* | 6 | 98* | -19 | 104* | -37
Nc1nonc1-n1nnc(C(=O)N/N=C/c2ccc(Cl)cc2Cl)c1CN1CCCCC1 | -3 | -3 | -3 | 5 | 21 | -9
SMILES | Shn3 3UTR inh | PAX8 reporter | TRPM1 prom inh | HIF-2a inh | Peg3 promoter | LMP1 NFkB inh
O=C(C[C@H]1CC[C@H]2[C@@H](COC[C@@H](O)CN2CC2CC2)O1)NCC1CC1 | / | -2 | / | / | / | /
COc1ccc(COc2cc(-c3cccc(OC)c3)nc3ccc(NC(=O)c4ccc(C)cc4)cc23)cc1 | 21 | 80* | 29 | 20 | 35 | -3
C[C@@H]1CCCCO[C@@H](CN(C)Cc2ccc(C(F)(F)F)cc2)[C@@H](C)CN([C@@H](C)CO)C(=O)c2cc(NS(=O)(=O)c3ccc(Cl)cc3)ccc2O1 | / | 91* | / | / | / | /
C[C@]12CCC(O)CC1CCC1C2CC[C@]2(C)C(c3cc(C(F)(F)F)n[nH]3)CCC12 (stereo not given in full) | 10 | 5 | 9 | 36 | 101* | 13
Cc1cccc(CN2C(=O)c3ccccc3Sc3ccc(C(=O)NCCCN4CCOCC4)cc32)c1 | 3 | -5 | -2 | 9 | 6 | 6
CO[C@@H]1CN(C)C(=O)c2cc(NS(=O)(=O)CC(F)(F)F)ccc2OC[C@H](C)N(C(=O)c2ccc3c(c2)OCO3)C[C@H]1C | / | 4 | / | / | / | /
Cc1ccc(S(=O)(=O)Nc2ccc3c(c2)C(=O)N([C@@H](C)CO)C[C@@H](C)[C@@H](CN(C)Cc2ccc(C(=O)O)cc2)OCCCC[C@@H](C)O3)cc1 | / | -4 | / | / | / | /
CCCCC1(Cc2ccc([N+](=O)[O-])cc2)C(=O)N(c2ccccc2)N(c2ccccc2)C1=O | 92* | 20 | 18 | 2 | 28 | 27
CC(N)=Nc1ccc([N+](=O)[O-])cc1 | 17 | -5 | -10 | 12 | 16 | -6
COc1cc(OC)c2c(-c3cccc(-c4ccc(NC(C)=O)cc4)c3)cc(=O)oc2c1 | -8 | 79* | 20 | -40 | -112 | 2
C[C@H](NC(=O)C[C@H]1CC[C@@H](NC(=O)C2CCOCC2)[C@H](CO)O1)c1ccccc1 | / | 6 | / | / | / | /
COc1cccc(-c2ccc(C3[C@@H]4CN(C(=O)Cc5ccncc5)C[C@H]3N4)cc2)c1 (stereo not given in full) | / | 9 | / | / | / | /
C[C@@H]1CN([C@@H](C)CO)C(=O)c2cccc(NC(=O)Nc3ccc4c(c3)OCO4)c2O[C@@H]1CN(C)C(=O)Nc1cccc2ccccc12 | / | 0 | / | / | / | /
Nc1ncnc2nc[nH]c12 | -6 | -10 | 4 | -8 | -8 | 59*!
CSC1=NC(=O)/C(=C\c2cccc3ccccc23)S1 | 16 | 8 | 11 | -28 | 56* | 7
COc1cc(NC(=O)Nc2nc(C(N)C3CCCCC3)cs2)cc(OC)c1OC (stereo not given) | 59 | -8 | / | 4 | 25 | /
CCCc1cnc(NCCNCC(O)COc2ccc(Cl)c(Cl)c2)nc1 (stereo not given) | / | -6 | 40 | 5 | 107* | -5
C[C@@H]1CN([C@H](C)CO)C(=O)c2cc(NC(=O)CCN3CCOCC3)ccc2O[C@H]1CN(C)C(=O)Nc1cccc2ccccc12 | / | 26 | / | / | / | /
O=C(O)c1sccc1SCc1ccc(Cl)c(Cl)c1 | -4 | / | -1 | -45 | -30 | 0
C[C@H](CO)N1C[C@H](C)[C@@H](CN(C)CC2CCOCC2)Oc2cc(C#C[C@@H](C)O)ccc2S1(=O)=O | / | -4 | / | / | / | /
C[C@H](CO)N1C[C@H](C)[C@@H](CN(C)Cc2ccc(Cl)c(Cl)c2)OCCCC[C@H](C)Oc2ccc(NS(=O)(=O)c3ccc(F)cc3)cc2C1=O | / | 105* | / | / | / | /
CC(C)NC(=O)N(C)C[C@@H]1Oc2ccc(NC(=O)C3CCCCC3)cc2CC(=O)N([C@@H](C)CO)C[C@@H]1C | / | -22 | / | / | / | /
